The text below walks through data of ChEMBL document CHEMBL2218924, “A broad activity screen in support of a chemogenomic map for kinase signalling research and drug discovery” (Biochem J, 2013).

Assay [1] addresses Death-associated protein kinase 1 (Homo sapiens) (UniProt P53355). Particulars: at 10 µM.
The target in assay [2] is T1, Discoidin domain-containing receptor 2 (Homo sapiens) (UniProt Q16832).
T1 sequence (whole entry): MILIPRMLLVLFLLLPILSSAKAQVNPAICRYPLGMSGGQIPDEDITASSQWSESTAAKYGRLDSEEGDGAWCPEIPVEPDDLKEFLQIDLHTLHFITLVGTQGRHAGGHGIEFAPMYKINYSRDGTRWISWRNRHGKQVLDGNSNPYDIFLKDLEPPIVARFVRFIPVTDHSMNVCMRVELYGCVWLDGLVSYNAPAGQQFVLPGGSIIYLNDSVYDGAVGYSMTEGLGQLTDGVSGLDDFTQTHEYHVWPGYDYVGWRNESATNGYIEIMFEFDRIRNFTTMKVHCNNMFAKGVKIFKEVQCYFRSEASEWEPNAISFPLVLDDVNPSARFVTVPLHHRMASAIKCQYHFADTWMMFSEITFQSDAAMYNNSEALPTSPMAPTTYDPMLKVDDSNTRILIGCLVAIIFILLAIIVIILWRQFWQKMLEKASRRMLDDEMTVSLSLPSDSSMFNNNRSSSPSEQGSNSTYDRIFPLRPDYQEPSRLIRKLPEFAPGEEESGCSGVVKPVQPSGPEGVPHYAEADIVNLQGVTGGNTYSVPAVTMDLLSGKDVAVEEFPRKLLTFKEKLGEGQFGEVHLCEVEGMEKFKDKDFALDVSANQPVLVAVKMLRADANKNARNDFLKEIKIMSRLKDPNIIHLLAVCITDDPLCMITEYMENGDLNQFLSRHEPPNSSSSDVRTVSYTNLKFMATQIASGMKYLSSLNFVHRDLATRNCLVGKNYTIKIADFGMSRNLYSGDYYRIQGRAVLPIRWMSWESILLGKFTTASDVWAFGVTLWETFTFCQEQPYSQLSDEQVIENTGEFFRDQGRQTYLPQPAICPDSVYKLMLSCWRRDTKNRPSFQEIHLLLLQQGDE
Particulars: at 1 µM.

Assay [3] concerns the target T1, Discoidin domain-containing receptor 2 (Homo sapiens). Particulars: at 10 µM.
For assay [4], the target named is T2, Serine/threonine-protein kinase 17A (Homo sapiens) (UniProt Q9UEE5).
T2 sequence (whole entry): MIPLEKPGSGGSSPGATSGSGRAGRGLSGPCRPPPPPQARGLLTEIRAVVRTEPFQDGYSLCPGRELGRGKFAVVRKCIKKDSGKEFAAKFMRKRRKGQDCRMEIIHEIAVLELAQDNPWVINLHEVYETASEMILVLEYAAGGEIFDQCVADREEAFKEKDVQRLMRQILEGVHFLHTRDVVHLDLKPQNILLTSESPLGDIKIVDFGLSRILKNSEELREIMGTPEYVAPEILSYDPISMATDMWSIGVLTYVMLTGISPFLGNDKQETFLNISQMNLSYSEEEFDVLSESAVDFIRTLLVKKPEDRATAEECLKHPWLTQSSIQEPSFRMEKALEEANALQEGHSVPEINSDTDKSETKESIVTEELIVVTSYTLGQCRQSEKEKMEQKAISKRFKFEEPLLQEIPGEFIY
Particulars: at 1 µM.

Assay [5] has as its target T2, Serine/threonine-protein kinase 17A (Homo sapiens). Particulars: at 10 µM.
The target of assay [6] is T3, Dual specificity tyrosine-phosphorylation-regulated kinase 2 (Homo sapiens) (UniProt Q92630).
T3 sequence (whole entry): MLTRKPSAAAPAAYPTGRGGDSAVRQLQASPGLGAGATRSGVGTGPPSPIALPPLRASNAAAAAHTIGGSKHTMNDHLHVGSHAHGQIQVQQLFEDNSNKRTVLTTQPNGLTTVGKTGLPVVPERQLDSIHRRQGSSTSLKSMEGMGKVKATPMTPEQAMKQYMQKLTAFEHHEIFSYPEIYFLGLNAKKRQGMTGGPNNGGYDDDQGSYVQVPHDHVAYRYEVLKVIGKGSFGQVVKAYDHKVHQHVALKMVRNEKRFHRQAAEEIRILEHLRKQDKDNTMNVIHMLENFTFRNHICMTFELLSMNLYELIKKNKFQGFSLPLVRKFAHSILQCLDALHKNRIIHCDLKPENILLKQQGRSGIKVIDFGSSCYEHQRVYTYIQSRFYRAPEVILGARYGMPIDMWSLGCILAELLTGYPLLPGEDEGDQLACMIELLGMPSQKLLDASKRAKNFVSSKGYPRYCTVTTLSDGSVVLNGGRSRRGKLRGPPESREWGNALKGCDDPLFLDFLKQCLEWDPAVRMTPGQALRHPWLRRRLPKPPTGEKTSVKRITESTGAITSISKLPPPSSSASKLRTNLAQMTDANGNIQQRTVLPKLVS
Particulars: at 1 µM.

In assay [7] the target is T3, Dual specificity tyrosine-phosphorylation-regulated kinase 2 (Homo sapiens). Particulars: at 10 µM.
Assay [8] deals with T4, Ephrin type-A receptor 1 (Homo sapiens) (UniProt P21709).
T4 sequence (whole entry): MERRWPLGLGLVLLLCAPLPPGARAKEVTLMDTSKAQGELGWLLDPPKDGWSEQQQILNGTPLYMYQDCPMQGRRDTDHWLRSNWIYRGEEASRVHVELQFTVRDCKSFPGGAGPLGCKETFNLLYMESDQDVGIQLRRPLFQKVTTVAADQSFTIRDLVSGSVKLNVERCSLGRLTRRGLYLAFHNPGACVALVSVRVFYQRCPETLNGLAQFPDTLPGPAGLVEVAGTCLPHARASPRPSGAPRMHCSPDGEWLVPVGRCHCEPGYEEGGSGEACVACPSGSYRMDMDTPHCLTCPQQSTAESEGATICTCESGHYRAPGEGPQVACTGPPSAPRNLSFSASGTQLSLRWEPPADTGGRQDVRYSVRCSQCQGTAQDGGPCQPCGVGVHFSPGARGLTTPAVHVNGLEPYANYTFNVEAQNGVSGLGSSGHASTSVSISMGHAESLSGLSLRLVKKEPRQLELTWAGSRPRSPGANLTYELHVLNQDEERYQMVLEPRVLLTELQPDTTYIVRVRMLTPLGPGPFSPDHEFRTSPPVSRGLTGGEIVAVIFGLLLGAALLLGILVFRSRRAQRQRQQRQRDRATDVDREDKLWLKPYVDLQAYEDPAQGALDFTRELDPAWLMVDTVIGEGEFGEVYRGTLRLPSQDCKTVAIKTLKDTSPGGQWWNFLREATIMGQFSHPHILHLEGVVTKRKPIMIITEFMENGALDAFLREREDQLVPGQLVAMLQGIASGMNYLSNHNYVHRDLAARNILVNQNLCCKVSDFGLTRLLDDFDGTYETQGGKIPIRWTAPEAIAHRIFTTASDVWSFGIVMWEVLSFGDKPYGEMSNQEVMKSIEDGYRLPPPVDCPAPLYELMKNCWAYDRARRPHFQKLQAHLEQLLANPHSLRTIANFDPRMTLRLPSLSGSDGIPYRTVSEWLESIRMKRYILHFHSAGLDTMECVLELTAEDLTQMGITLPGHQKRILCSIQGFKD
Particulars: at 1 µM.

Assay [9] deals with T4, Ephrin type-A receptor 1 (Homo sapiens). Particulars: at 10 µM.
Assay [10] has as its target T5, Ephrin type-A receptor 3 (Homo sapiens) (UniProt P29320).
T5 sequence (whole entry): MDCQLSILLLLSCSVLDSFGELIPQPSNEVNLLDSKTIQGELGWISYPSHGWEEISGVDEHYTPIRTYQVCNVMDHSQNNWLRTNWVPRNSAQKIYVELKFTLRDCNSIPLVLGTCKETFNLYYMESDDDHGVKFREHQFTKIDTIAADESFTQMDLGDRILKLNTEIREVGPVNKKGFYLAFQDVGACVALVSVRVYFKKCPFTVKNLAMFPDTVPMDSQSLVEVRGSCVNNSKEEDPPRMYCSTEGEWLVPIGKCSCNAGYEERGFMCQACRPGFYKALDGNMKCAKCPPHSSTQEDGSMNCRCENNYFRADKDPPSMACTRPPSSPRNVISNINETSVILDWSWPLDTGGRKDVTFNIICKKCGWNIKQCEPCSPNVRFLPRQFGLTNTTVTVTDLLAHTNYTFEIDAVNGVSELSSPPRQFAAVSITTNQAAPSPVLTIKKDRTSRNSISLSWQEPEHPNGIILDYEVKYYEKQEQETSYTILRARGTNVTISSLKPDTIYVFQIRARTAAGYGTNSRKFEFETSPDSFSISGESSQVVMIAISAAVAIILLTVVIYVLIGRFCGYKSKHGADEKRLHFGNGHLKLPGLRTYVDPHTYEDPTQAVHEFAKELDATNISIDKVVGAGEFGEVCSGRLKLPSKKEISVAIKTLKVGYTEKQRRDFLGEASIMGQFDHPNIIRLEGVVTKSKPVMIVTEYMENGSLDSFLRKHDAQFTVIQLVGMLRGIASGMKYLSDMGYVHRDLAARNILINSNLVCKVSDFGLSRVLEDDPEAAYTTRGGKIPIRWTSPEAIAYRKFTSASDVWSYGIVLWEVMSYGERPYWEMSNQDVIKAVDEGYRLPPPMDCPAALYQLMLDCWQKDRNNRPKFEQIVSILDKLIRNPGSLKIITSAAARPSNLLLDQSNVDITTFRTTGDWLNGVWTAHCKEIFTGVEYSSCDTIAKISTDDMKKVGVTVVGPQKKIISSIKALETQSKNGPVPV
Particulars: at 1 µM.

Assay [11] concerns the target T6, Myotonin-protein kinase (Homo sapiens) (UniProt Q09013).
T6 sequence (whole entry): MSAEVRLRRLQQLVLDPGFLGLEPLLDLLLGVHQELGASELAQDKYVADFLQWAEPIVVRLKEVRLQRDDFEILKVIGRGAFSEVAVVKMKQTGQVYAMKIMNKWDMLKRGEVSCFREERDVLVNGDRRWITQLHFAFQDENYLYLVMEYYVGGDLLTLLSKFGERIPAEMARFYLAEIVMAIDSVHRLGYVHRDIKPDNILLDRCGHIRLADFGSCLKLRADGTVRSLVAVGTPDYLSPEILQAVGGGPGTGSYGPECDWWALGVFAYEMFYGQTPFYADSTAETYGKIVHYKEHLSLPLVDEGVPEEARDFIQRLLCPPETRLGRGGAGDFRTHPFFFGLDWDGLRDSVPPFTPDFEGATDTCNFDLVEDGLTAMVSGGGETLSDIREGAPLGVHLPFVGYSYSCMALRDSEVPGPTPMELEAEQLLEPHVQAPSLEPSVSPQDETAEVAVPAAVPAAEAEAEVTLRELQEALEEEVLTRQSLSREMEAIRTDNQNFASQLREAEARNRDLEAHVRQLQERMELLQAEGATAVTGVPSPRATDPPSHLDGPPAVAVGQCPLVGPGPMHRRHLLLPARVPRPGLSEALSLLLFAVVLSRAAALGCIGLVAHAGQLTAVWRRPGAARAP
Particulars: at 1 µM.

The target in assay [12] is T6, Myotonin-protein kinase (Homo sapiens). Particulars: at 10 µM.
In assay [13] the target is Death-associated protein kinase 2 (Homo sapiens) (UniProt Q9UIK4). Particulars: at 10 µM.
Chain of Death-associated protein kinase 2 (Homo sapiens) (Q9UIK4 whole entry, looked up): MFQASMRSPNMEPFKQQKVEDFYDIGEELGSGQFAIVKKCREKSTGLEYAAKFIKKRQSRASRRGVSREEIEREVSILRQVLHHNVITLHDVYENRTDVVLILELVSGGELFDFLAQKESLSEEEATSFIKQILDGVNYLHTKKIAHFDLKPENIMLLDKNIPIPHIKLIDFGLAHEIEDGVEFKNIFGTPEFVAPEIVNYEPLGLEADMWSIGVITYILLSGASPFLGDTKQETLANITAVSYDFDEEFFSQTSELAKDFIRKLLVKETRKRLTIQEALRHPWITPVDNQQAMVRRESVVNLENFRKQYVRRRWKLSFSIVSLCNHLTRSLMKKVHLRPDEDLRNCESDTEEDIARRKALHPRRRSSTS
Assay [14] concerns the target Ephrin type-A receptor 2 (Homo sapiens) (UniProt P29317). Particulars: at 10 µM.

Chain of Death-associated protein kinase 1 (Homo sapiens) (P53355 whole entry, looked up, the tested form may be a part): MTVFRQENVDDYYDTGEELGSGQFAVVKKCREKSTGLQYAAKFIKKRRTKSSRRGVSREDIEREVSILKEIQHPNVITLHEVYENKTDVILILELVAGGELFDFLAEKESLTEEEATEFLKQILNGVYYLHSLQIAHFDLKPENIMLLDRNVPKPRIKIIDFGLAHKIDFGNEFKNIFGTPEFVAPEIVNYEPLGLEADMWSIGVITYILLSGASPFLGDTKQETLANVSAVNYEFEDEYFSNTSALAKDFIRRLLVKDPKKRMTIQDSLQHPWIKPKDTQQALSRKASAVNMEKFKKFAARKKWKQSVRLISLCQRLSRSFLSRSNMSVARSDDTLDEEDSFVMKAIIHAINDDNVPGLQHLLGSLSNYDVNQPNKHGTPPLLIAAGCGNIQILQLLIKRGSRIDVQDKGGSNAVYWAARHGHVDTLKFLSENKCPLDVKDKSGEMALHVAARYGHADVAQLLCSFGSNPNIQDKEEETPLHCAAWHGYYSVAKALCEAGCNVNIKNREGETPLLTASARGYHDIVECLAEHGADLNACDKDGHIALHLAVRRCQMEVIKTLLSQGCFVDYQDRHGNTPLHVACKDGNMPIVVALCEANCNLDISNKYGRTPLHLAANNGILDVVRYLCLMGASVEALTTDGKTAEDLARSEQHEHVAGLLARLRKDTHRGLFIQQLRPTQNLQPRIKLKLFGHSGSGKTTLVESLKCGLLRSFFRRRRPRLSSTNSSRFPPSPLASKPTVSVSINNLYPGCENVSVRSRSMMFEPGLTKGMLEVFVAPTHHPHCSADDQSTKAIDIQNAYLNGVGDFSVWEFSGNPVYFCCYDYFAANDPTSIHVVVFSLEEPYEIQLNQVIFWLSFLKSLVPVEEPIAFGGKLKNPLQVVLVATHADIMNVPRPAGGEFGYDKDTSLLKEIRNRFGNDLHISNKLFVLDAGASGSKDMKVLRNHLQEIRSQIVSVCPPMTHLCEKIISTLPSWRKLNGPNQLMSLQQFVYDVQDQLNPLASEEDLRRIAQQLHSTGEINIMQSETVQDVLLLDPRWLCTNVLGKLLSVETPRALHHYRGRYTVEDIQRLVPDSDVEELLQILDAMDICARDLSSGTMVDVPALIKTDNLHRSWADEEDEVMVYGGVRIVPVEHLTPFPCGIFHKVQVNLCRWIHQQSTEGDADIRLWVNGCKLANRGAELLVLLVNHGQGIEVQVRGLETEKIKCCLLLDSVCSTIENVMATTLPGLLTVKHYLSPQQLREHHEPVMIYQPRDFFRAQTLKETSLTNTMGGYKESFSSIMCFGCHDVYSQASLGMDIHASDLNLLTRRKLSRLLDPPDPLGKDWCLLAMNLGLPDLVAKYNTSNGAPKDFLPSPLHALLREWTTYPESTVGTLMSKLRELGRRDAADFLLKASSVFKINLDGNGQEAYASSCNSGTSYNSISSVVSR
Chain of Ephrin type-A receptor 2 (Homo sapiens) (P29317 whole entry): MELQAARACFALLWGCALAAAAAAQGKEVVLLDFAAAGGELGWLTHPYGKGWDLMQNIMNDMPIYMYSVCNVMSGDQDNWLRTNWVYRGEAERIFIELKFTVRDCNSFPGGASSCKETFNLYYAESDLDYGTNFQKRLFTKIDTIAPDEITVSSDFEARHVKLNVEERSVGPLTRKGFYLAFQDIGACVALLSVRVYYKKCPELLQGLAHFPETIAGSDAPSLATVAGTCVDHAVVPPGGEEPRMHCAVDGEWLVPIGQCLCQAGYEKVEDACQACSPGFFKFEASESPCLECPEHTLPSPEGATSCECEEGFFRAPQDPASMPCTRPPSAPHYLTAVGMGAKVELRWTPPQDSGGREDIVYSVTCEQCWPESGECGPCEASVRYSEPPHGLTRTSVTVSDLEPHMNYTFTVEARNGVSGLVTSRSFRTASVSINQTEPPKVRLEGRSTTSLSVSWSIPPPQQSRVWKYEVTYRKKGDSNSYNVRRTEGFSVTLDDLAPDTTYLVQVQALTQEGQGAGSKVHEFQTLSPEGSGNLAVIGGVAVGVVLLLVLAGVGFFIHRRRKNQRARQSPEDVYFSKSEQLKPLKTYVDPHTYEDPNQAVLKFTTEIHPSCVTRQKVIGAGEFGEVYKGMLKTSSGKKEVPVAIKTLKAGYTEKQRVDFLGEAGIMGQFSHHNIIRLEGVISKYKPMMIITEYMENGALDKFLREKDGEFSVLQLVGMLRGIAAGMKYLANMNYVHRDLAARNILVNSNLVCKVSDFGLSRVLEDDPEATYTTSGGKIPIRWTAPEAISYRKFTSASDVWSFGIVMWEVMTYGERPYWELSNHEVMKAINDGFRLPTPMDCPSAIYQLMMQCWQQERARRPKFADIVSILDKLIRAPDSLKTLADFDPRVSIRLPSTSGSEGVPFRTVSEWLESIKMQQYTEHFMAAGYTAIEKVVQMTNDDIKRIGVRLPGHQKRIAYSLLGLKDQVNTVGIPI

On to `O=C(Nc1nc2ccccc2n1CCN1CCOCC1)c1cccc([N+](=O)[O-])c1`, for which the residual activity (usually the signal under treatment as a percentage of the control signal) was determined as 73% in assay [1]; 110% in assay [2]; 112% in assay [3]; 104% in assay [4]; 53% in assay [5]; 102% in [6]. Also, the residual activity in assay [7] came out at 88%; in assay [8], 80%; in [9], 123%; in assay [10] it was 104%.

On to `O=C1Cc2c([nH]c3ccc(Br)cc23)-c2ccccc2N1`, for which the residual activity in assay [11] turned out to be 97%; in [12] it was 83%; in assay [4], 76%; in [5], 39%; in assay [6], 92%; in assay [7] it was 45%. In addition, the results for the residual activity in assay [8], in assay [9] and in [10] were 91%, 78% and 83%, respectively.

In the case of `CCN1/C(=C/C(C)=O)Sc2ccc(OC)cc21`, the residual activity in assay [1] is 79%; in assay [12], 70%; in assay [6], 5%; in assay [7], -5%.

For the molecule `O=C1NC(=O)C(c2c[nH]c3ccccc23)=C1c1c[nH]c2ccccc12`, the residual activity came out at 58% in [13]; 67% in assay [4]; 25% in assay [5]; 77% in assay [8]; 22% in assay [9]; 50% in [14].
